Here are results for 25 compounds from PubChem BioAssay (NCATS).

Inconclusive results are not listed. Unmarked numbers belong to inactive results. Active and inactive are the calls of the source. Calls follow the shape of the dose curve; as a rule, active = well fitted inhibition curve with a large enough effect; inconclusive = small, poorly fitted or top-dose-only effect; inactive = flat fitted curve, though single readings scatter.

In assay [1] the test system is CRL-7250. As to the kind of experiment: Cytotoxic Profiling of Annotated Libraries Using Quantitative High-Throughput Screening (AID 1296008). Also: potency is read from the fitted curve at half-maximal effect. As to max response: % is scaled to controls: 0 for no effect and ±100 for the full control effect. As to conditions: Five cell lines viability, CellTiter-Glo ATP luminescence, 48-72 h; max response: stronger effect = lower value. An outline of the steps:
(§1)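 Cytotoxicity was measured as CellTiter-Glo ATP luminescence, read after 10 min at room temperature. Compound treatment of the cells lasted 48 or 72 hr at 37 degrees Celsius in a qHTS format.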

Assay [2] concerns HaCat. The assay is described as above. Particulars: Five cell lines viability, CellTiter-Glo ATP luminescence, 48-72 h; max response: stronger effect = lower value. The procedure, abridged: as §1
For assay [3], the system named is KB-3-1. The description is as above. Particulars: Five cell lines viability, CellTiter-Glo ATP luminescence, 48-72 h; max response: stronger effect = lower value. An outline of the steps:
as §1

For assay [4], the system named is NIH3T3. Described as above. As to conditions: Five cell lines viability, CellTiter-Glo ATP luminescence, 48-72 h; max response: stronger effect = lower value. The procedure, abridged: as §1
Assay [5] deals with ICS. As to the kind of experiment: qHTS profiling for inhibitors of Plasmodium falciparum proliferation (AID 504749). Also: potency is read from the fitted curve at half-maximal effect. As to conditions: P. falciparum in erythrocytes, SYBR Green DNA, 72 h; series mostly up to 28.7 µM. The procedure, abridged: (§2)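 Infected RBCs, 0.3% parasitemia/2.5% Hct final; cpd 72 h, 37 C, 5% CO2; lysis buffer with saponin/triton/SYBR Green I, o/n RT dark; FI 485/535; norm. to artemisinin (0.29 uM) and DMSO.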

The subject of assay [6] is N140. The description is as above. As to conditions: P. falciparum in erythrocytes, SYBR Green DNA, 72 h; series mostly up to 28.7 µM. The procedure, abridged:
as §2

In assay [7] the test system is P93_24. The assay is described as above. As to conditions: P. falciparum in erythrocytes, SYBR Green DNA, 72 h; series mostly up to 28.7 µM. An outline of the steps: as §2
The test system of assay [8] is P94_40. The description is as above. As to conditions: P. falciparum in erythrocytes, SYBR Green DNA, 72 h; series mostly up to 28.7 µM. An outline of the steps: as §2
In assay [9] the test system is PAD. The description is as above. As to conditions: P. falciparum in erythrocytes, SYBR Green DNA, 72 h; series mostly up to 28.7 µM. An outline of the steps: as §2
The test system of assay [10] is PC15. The description is as above. As to conditions: P. falciparum in erythrocytes, SYBR Green DNA, 72 h; series mostly up to 28.7 µM. An outline of the steps: as §2
Assay [11] relates to PC26. The description is as above. As to conditions: P. falciparum in erythrocytes, SYBR Green DNA, 72 h; series mostly up to 28.7 µM. An outline of the steps:
as §2

Assay [12] concerns SC27B. Described as above. As to conditions: P. falciparum in erythrocytes, SYBR Green DNA, 72 h; series mostly up to 28.7 µM. An outline of the steps: as §2
Assay [13] concerns TAB109. Described as above. Particulars: P. falciparum in erythrocytes, SYBR Green DNA, 72 h; series mostly up to 28.7 µM. The procedure, abridged:
as §2

In assay [14] the test system is TAB113. The assay is described as above. Particulars: P. falciparum in erythrocytes, SYBR Green DNA, 72 h; series mostly up to 28.7 µM. An outline of the steps: as §2
Assay [15] concerns TAB165. The assay is described as above. Particulars: P. falciparum in erythrocytes, SYBR Green DNA, 72 h; series mostly up to 28.7 µM. An outline of the steps: as §2
Assay [16] deals with HACAT. The experiment in a line: qHTS assay to identify novel small-molecules to repurpose for Merkel cell carcinoma treatment (AID 1296009). Particulars: MCC and control cell lines, CellTiter-Glo viability, 72 h; at 44.8 µM (top of the series) unless noted. An outline of the steps: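 72 hr, 37 degree celsius; NPC 8-pt / MIPE 11-pt dose response; compound pinned in DMSO; CellTiter-Glo, 10 min RT, luminescence; normalized to no-cell and DMSO controls.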

Assay [17] relates to HEK293. The experiment in a line: Cytotoxic Profiling of Annotated Libraries Using Quantitative High-Throughput Screening (AID 1296008). Also: potency is read from the fitted curve at half-maximal effect. As to max response: % is scaled to controls: 0 for no effect and ±100 for the full control effect. Particulars: Five cell lines viability, CellTiter-Glo ATP luminescence, 48-72 h; max response: stronger effect = lower value. The procedure, abridged:
as §1
Also: nearly all actives have a fitted effect of over 60% in size.

Consider `CC[N+](CC)(CC)CCOC(=O)C(C1CCCC1)C1CCCC1`, for which the result in [1] was inactive. Moreover, the values for the max response in assay [2], in [3] and in assay [4] were -3.44%, 9.62% and -5.66%, respectively.

For `CCCCCCCCCCCCCCCC[n+]1ccccc1`, the Potency was 2.51 µM (active) in assay [5]; 8.91 µM (active) in [6]; 7.94 µM (active) in [7]; 8.91 µM (active) in [8]; 12.6 µM (active) in assay [9]; 10 µM (active) in [10]. Moreover, the Potency was 12 µM (active) in assay [11]; 10 µM (active) in [12]; 8.91 µM (active) in assay [13]; 5.01 µM (active) in [14]; 4.47 µM (active) in assay [15]; 1.5 µM (active) in [1]. The Potency in [2] was 5.96 µM (active); in [3], 14.6 µM (active); in assay [4], 16.8 µM (active).

For `CN(C)[C@@H]1C(=O)C(C(N)=O)=C(O)[C@@]2(O)C(=O)C3=C(O)c4c(O)cccc4C[C@H]3C[C@@H]12`, the figures for the max response in assay [1], in assay [2] and in assay [4] were -0.669%, -5.74% and 1.19%, respectively.

For the compound `CN(C)CCOC1=Cc2ccccc2Sc2ccc(Cl)cc21`, the max response was -2.09% in [1], -15.8% in assay [3] and -0.0906% in assay [4]. The result in assay [2] and in assay [16] was inactive.

For the compound `Nc1c2ccccc2nc2ccccc12`, the Potency in [5] was 7.94 µM (active); in [6], 5.01 µM (active); in [7], 7.08 µM (active); in [8], 5.62 µM (active); in [9], 7.94 µM (active); in assay [10] it was 11.2 µM (active). The Potency is 15.1 µM (active) in assay [11]; 10 µM (active) in assay [12]; 7.08 µM (active) in assay [13]; 10 µM (active) in assay [14]; 8.91 µM (active) in assay [15]; 8.41 µM (active) in [1]. Also, the results for the Potency in assay [17] and in assay [4] were 5.96 µM (active) and 21.1 µM (active), respectively.

Consider `O=c1[nH]sc2cc(Cl)ccc12`, for which the values for the max response in assay [1], in assay [17] and in assay [4] were -108%, -119% and -92.7%, respectively.

In the case of `CCOC(=O)c1ccc(NC(=O)CN2CCCCC2)cc1`, the max response in assay [1] was -6.82%; in assay [2], 4.59%. Further, the result in assay [3] and in [4] was inactive.

For `O=C(NO)c1ccccc1`, the max response in assay [1] was -19.7%; in [2] it was 4.14%; in assay [3] it was -12.1%; in [4], -4.92%.

`CCCCC(=O)OCC(=O)[C@H]1[C@H](C)C[C@H]2[C@@H]3C[C@H](F)C4=CC(=O)C=C[C@]4(C)[C@@]3(F)[C@@H](O)C[C@@]21C`: the max response in assay [1] is -1.6%; in assay [2], 1.04%; in assay [3], -3.44%; in assay [4], -6.1%.

Regarding `CC(=O)[C@@]1(O)CC[C@H]2[C@@H]3C[C@H](C)C4=CC(=O)CC[C@]4(C)[C@H]3CC[C@@]21C`, the max response was -14.2% in [1], -16.6% in assay [2] and -7.02% in assay [3].

For the compound `CC(C)NCCCC1(C(N)=O)c2ccccc2-c2ccccc21`, the outcome in assay [1] was inactive. In addition, the max response in assay [2] was 4.87%; in assay [4], -1.37%.

As to `CCCC(=O)c1cc(O)c(O)cc1O`, the results for the max response in [1] and in assay [2] were -22.6% and -3.56%, respectively.

With `CCCCNc1ccc(C(=O)OCCN(CC)CC)cc1`, the results for the max response in assay [1], in assay [2] and in [3] were -6.06%, -28.3% and -0.138%, respectively.

Regarding `CN(C)CCOC(c1ccccc1)c1ccc(Br)cc1` (configuration not stated), the max response in assay [1] was -20.9%; in [2], 1.11%; in [4] it was -1.24%.

For `CC(=O)OC/C=C(C)/C=C/C=C(C)/C=C/C1=C(C)CCCC1(C)C`, the results for the max response in assay [1], in [3] and in assay [4] were 0.956%, -3.66% and 1.83%, respectively. The outcome in [2] and in assay [16] was inactive.

As for `CCCC(=O)O[C@]1(C(=O)CCl)[C@@H](C)C[C@H]2[C@@H]3CCC4=CC(=O)C=C[C@]4(C)[C@@]3(F)C(=O)C[C@@]21C`, the max response in assay [1] was -8.55%; in assay [2], -2.69%; in assay [4], -3.48%.

In the case of `CCCN(CCC)C(=O)C(CCC(=O)OCCCN1CCN(CCOC(=O)Cc2c(C)n(C(=O)c3ccc(Cl)cc3)c3ccc(OC)cc23)CC1)NC(=O)c1ccccc1` (configuration not stated), the max response in [1] was -6.96%; in assay [2], -0.687%; in [3], -0.886%; in assay [4], 1.41%.

As for `O=C1Nc2ccccc2C1(c1ccc(O)cc1)c1ccc(O)cc1`, the Potency in [1] was 23.7 µM (active). In addition, the max response in [2] is -55.1%; in assay [4] it was -21.7%.

Turning to `CO/N=C(/C(=O)N[C@@H]1C(=O)N2C(C(=O)O)=C(Cn3nnc(C)n3)CS[C@H]12)c1csc(N)n1`, the max response in assay [1] is 4.76%; in assay [2], -1.44%; in [4], 2.67%. The compound was called inactive in assay [3].

With `CCC(=O)Oc1ccc2c(c1)CC[C@@H]1[C@@H]2CC[C@@]2(C)[C@H]1C[C@@H](OC(=O)CC)[C@@H]2OC(=O)CC`, the max response was -3.71% in assay [1] and -1.68% in assay [2]. Moreover, the outcome in assay [4] was inactive.

As to `CCC(CN)=C(c1ccccc1)c1ccccc1`, the outcome in assay [1] and in assay [4] was inactive. Further, the max response in [2] is 1.4%.

For the compound `O=C(c1cc(O)c(O)c(O)c1)c1ccc(O)c(O)c1O`, the max response in [1] is -19.4%; in assay [2], -2.77%.

Consider `CCCCCN(CCCOC)C(=O)C(CCC(=O)O)NC(=O)c1ccc(Cl)c(Cl)c1` (configuration not stated), for which the max response in assay [1] was -0.363%; in assay [17], -5.64%; in [4], -3.2%.

For the compound `CC(C)(C)c1ccc(C(=O)CCCCl)cc1`, the result in [1] and in assay [4] was inactive. In addition, in [2], the max response was 3.33%.

`Cc1nn(-c2ccccc2)c(C)c1/C=N/N1CCN(Cc2ccccc2)CC1`: the max response in assay [1] is 4.78%; in assay [2], -14.9%; in assay [3], 8.96%; in assay [4], 3.85%.
